From PubChem BioAssay
This is a sample that favours compounds with a hit; in the whole collection about 2.9% have one here.
PP1 inh = blocks human PP1-alpha phosphatase, a PP5 counter-screen. P62136. 320,000 tested, 0.9% active. purified PP1alpha, OMFP fluorescence. inhibition, % at 6.7 µM;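 active means inhibition above the mean inhibition of all tested compounds plus 3 SD, computed separately for each screening campaign, cut at about 15% in these data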
Beta2AR agonist = activates human beta-2 adrenergic receptor causing internalization. Am2.2-beta2AR cells, FAP receptor internalization, flow cytometry. response, % (no concentration beside the values). 340,000 tested, 0.43% active;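 active means response above a set limit, near 3 SD of response in nonfluorescent compounds, cut at about 42% in these data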
GRK2 inh = blocks RNA aptamer binding to human GRK2. AID 488847. inhibition of aptamer binding, % at 10 µM. 330,000 tested, 0.59% active. P25098. bead flow cytometry, FAM-aptamer displacement from GRK2;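 active means inhibition of aptamer binding above 40%, roughly 3 SD of noise, on plates passing a quality check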;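 further: median bead fluorescence of bound FAM aptamer so fluorescent compounds give negative values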
Target sequence (P25098 whole entry, looked up): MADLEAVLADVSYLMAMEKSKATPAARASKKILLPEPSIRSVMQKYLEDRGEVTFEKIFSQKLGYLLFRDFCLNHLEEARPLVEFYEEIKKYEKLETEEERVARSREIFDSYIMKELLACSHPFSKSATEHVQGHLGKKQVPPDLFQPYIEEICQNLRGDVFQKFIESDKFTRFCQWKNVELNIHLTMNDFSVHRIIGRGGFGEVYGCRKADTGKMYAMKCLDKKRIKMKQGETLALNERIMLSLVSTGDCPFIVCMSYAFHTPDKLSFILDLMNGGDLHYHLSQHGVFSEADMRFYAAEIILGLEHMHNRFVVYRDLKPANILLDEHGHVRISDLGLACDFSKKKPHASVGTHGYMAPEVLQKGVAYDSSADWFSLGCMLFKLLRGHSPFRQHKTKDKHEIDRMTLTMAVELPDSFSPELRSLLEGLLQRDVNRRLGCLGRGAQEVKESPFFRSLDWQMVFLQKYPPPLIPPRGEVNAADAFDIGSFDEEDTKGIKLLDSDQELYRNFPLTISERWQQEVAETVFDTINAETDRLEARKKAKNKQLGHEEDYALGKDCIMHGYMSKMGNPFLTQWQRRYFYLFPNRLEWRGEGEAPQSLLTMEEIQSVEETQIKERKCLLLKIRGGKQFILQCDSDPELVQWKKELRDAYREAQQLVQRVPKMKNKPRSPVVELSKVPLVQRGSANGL
NadD block = inhibitors of Staphylococcus aureus NadD | purified NadD enzyme, colorimetric absorbance read-out | inhibition, % at 20 µM | 360,000 tested, 0.78% active; in the data active means inhibition above about 26%
Exocytosis inh = lytic granule exocytosis inhibition | TALL-104 LAMP-1 surface exposure, flow cytometry; cells stimulated with thapsigargin and PMA | inhibition, % at 10 µM | 360,000 tested, 0.66% active;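 active means inhibition above about 55%, limit read from the data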
Granule exo CP1 = blocks lytic granule exocytosis; AID 651954; 1,500 tested, 11% active; shares compounds with Exocytosis inh; TALL-104 cells, LAMP-1 externalization, flow cytometry; stimulated with PMA plus thapsigargin; inhibition, % at 10 µM; in the data active means inhibition above about 60%
Of the large screens only hits and unclear results are named; the others gave an inactive call (follow-up assays come after a bar, where shown).

Cc1ccc(S(=O)(=O)N2CCOC2CNC(=O)C(=O)NCCN2CCOCC2)cc1 (centres undefined)	none
COc1ccc2nc3ccccc3nc2c1N	Exocytosis inh 82.1 | Granule exo CP1 inactive
CC(C)(C)Cc1c(-c2ccc(C#N)cc2)nc2c(Cl)cc(C(F)(F)F)cn12	none (no result: PP1 inh, Beta2AR agonist, GRK2 inh)
COc1ccc(C(C)(C)C)cc1NS(=O)(=O)c1cccc2cccnc12	Exocytosis inh 59.0 (no result: PP1 inh) | Granule exo CP1 inactive
COc1ccccc1CC(=O)N1CCCC(CCC(=O)NCc2ccccc2F)C1 (centres undefined)	none
COc1ccc(CN2CCN(c3ncnc4scc(-c5ccc(F)cc5)c34)CC2)cc1	Exocytosis inh 60.5 | Granule exo CP1 inactive
COc1cc(/C=C/C(=O)OCC(=O)Nc2ccc3[nH]c(=O)[nH]c3c2)ccc1OC(F)F	none (no result: PP1 inh, Beta2AR agonist, GRK2 inh)
CCOc1ccc(S(=O)(=O)n2cc(-c3ccc(F)cc3)c(N)n2)cc1	Exocytosis inh 74 | Granule exo CP1 inactive
CC(C)(C)OC(=O)NCCCC[C@H](NC(=O)c1nc[nH]c1C(=O)NCc1ccccc1)C(=O)OC(C)(C)C	none
CCn1cc(C(=O)N[C@@H](CCSC)C(=O)NCCCN2CCOCC2)c(=O)c2cc3c(cc21)OCO3	none
CCc1ccc(NC(=O)CSCCO)cc1	Exocytosis inh 85.2 | Granule exo CP1 inactive
Cc1c(NS(=O)(=O)c2cc(C(=O)NC(C)c3ccccc3)ccc2Cl)c(=O)n(-c2ccccc2)n1C (centres undefined)	none (no result: PP1 inh, GRK2 inh)
COc1ccc(Cl)cc1-c1cc(C(=O)Nc2ccc(C)c(NS(C)(=O)=O)c2)[nH]n1	none (no result: PP1 inh, Beta2AR agonist, GRK2 inh)
Cn1nc(C(C)(C)C)cc1C(=O)N1CCCCC1c1cc(C(=O)Nc2ccccc2Cl)no1 (centres undefined)	none (no result: PP1 inh, Beta2AR agonist, GRK2 inh)
Cc1ccc(C)n1-c1nn(S(=O)(=O)c2ccccc2)c2cccc(F)c12	Exocytosis inh 56 | Granule exo CP1 inactive
COC(=O)Nc1sc2c(c1C(=O)NCc1ccco1)CCCC2	none
CCOc1ccc(NC(=O)c2ccc(F)cc2F)cc1	Exocytosis inh 62 | Granule exo CP1 inactive
COc1cccc2c1C(=O)c1ccc3ccccc3c1C2=O	Exocytosis inh 61 | Granule exo CP1 78
COc1ccc(C(=O)Nc2sc3c(c2C(=O)NCc2ccco2)CCCC3)cc1OC	Exocytosis inh 56 | Granule exo CP1 inactive
CC(CC(=O)Nc1ncc([N+](=O)[O-])s1)c1ccccc1 (centres undefined)	Exocytosis inh 59 | Granule exo CP1 inactive
OC(CCN1CCC2CCC(C2)C1)c1ccc(Br)cc1 (centres undefined)	Exocytosis inh 59.0 (no result: PP1 inh, GRK2 inh) | Granule exo CP1 inactive
Cc1c(Cl)cccc1NC(=O)COc1ccc(S(=O)(=O)N2CCOCC2)cc1	none
O=C(Cn1cnc2scc(-c3ccc(F)cc3)c2c1=O)NCC(c1ccco1)N1CCCC1 (centres undefined)	none (no result: PP1 inh, GRK2 inh)
COc1ccc(CCNCc2cc(C)n(-c3ccc(OC)cc3)c2C)cc1	Exocytosis inh 61.1 | Granule exo CP1 inactive
Cc1ccc(C(c2nnnn2Cc2cccs2)N2CCN(Cc3ccc4c(c3)OCO4)CC2)cc1 (centres undefined)	Exocytosis inh 60 | Granule exo CP1 inactive
O=C(CCN1CCC2CCC(C2)C1)c1ccccc1 (centres undefined)	none (no result: PP1 inh, GRK2 inh)
Cc1nn(-c2ccccc2)c(Cl)c1/C=N/NC(=O)c1cccc(S(=O)(=O)N2CCCC2)c1	none
S=C(Nc1ccccc1Cl)NC1CC2CCCC(C1)N2C1CC1 (centres undefined)	Exocytosis inh 87.1 | Granule exo CP1 inactive
Cc1ccc(NC(=O)CSc2nnc(-c3ccoc3C)n2CCCN(C)C)cc1Cl	Exocytosis inh 62.6 | Granule exo CP1 inactive
CCN(CC)CCCn1c(SCC(=O)Nc2cccc(F)c2)nnc1-c1ccoc1C	none
Cc1ccc(S(=O)(=O)NC(CC(C)C)C(=O)NCCCn2nc(C)cc2C)cc1 (centres undefined)	none
CCOC(=O)c1c(NC(=O)CSc2nc3ccccc3[nH]2)sc2c1CC(C)(C)NC2(C)C	none
COc1ccc(-c2c(C#N)c(SCC(=O)c3cc4ccccc4oc3=O)nc(C)c2C(=O)Nc2ccccc2)cc1	none
CCCn1nc(C(=O)NNC(=O)c2cccc(C)c2)c2ccccc2c1=O	none (no result: PP1 inh)
COc1ccc(/C=C/c2nnc(NC(=O)CSc3ccc(C)cc3)s2)cc1	none
CCCN(S(=O)(=O)c1ccccc1F)S(=O)(=O)c1ccccc1Br	Exocytosis inh 57.2 | Granule exo CP1 inactive
C=C1CC2(OC1=O)c1ccccc1CCc1ccccc12	Exocytosis inh 90.2 (no result: PP1 inh, GRK2 inh) | Granule exo CP1 inactive
CC1(C(=O)NS(=O)(=O)c2ccc(Cl)cc2)CCN1C(=O)Cc1ccsc1 (centres undefined)	Exocytosis inh 78.3 (no result: PP1 inh, Beta2AR agonist, GRK2 inh) | Granule exo CP1 inactive
CCOc1ccccc1CNC(=O)C1CCCN(c2nnc(C)c3c(C)n(-c4ccccc4)nc23)C1 (centres undefined)	Exocytosis inh 72.5 | Granule exo CP1 inactive
CC1CCN(c2nc(-c3cccnc3)nc3scc(-c4ccccc4)c23)CC1	none
CCN1C(=O)[C@H]2[C@@H](c3ccc(-c4ccc(Cl)c(Cl)c4)c(OC)c3)N3CCCC[C@@]3(C(=O)OC)[C@H]2C1=O	none (no result: PP1 inh)
NS(=O)(=O)c1ccc(CCNCc2ccccc2OCc2ccc(Cl)cc2)cc1	Exocytosis inh 57 | Granule exo CP1 inactive
O=C(NCCN1C(=O)S/C(=C\c2cccc(Cl)c2Cl)C1=O)C1=COCCO1	none
COC(=O)c1c(NC(=O)CSc2nnc(CNc3ccc(Cl)cc3)o2)sc(C)c1C	Exocytosis inh 91.7 | Granule exo CP1 inactive
COc1ccc(-n2c(=O)[nH]c3cc(C(=O)NCCc4ccccc4)ccc3c2=O)cc1OC	none
COCC1CCCN(Cc2cn(Cc3ccccc3)nc2-c2cc3ccccc3o2)C1 (centres undefined)	Exocytosis inh 70.4 | Granule exo CP1 inactive
CCCc1cc(=O)[nH]c(Nc2ccc(N3CCCCC3)cc2)n1	none
O=[N+]([O-])c1ccc(OCCN2CCNCC2)cc1	none
COc1ccc(F)cc1-c1cc(NC=O)c2ncc(-c3cccc(C(F)(F)F)c3)n2c1	none (no result: PP1 inh, Beta2AR agonist, GRK2 inh)
CC(C)NC(=O)CC(c1ccccc1)c1cc(Br)ccc1O (centres undefined)	none
O=C(CCN1CCN(c2ccc([N+](=O)[O-])cc2)CC1)c1ccc(Cl)cc1	Exocytosis inh 84 | Granule exo CP1 inactive
COc1ccc(C(O)(CCN2CCCCC2)C2CCCCC2)cc1 (centres undefined)	Exocytosis inh 75 | Granule exo CP1 inactive
CCOC(=O)Cn1c(=N)n(CCOc2ccc(Br)cc2)c2ccccc21	Exocytosis inh 65.7 | Granule exo CP1 inactive
COc1cccc(-c2cnc3c(NC(C)=O)cc(-c4ccsc4)cn23)c1	Exocytosis inh 77 (no result: PP1 inh, Beta2AR agonist, GRK2 inh) | Granule exo CP1 91
CCOC(=O)c1[nH]c(=S)n(-c2ccccc2)c1C(=O)OCC	none (no result: PP1 inh, Beta2AR agonist, GRK2 inh)
Cc1csc2sc(-c3ccnc(SCC(=O)NCc4ccccc4)n3)c(C)c12	Exocytosis inh 66.1 | Granule exo CP1 inactive
Cc1ccccc1NC(=O)c1nc(S(C)(=O)=O)ncc1Cl	Exocytosis inh 79 | Granule exo CP1 inactive
COCc1cc(C)nc(SCc2ccc(F)cc2)c1C#N	none
